Source: PubChem BioAssay (National Center for Advancing Translational Sciences (NCATS))
A selection: hits, their analogues and other compounds. The true share with any hit is near 7.9%.
FMDV antiviral: foot and mouth disease virus antiviral activity | FMDV antiviral cell-based qHTS | Potency, µM (highest dose often 57.9 µM), actives largely listed as inhibitors | actives 1.2% (n = 410,000) | AID 1159524; calls by dose curve; tested in HEK293T cells; also: read-out not given here; nearly all actives have a fitted effect of over 45% in size
Lassa entry inh: inhibitors of Lassa virus binding or cell entry. Lassa virus pseudotype entry inhibition, cell reporter. Potency, µM (titrated, usually from 37.9 µM), hits mostly inhibitors. actives 1.2% (n = 300,000). AID 540256; calls by dose curve; tested in HEK293 cells; also: nearly all actives have a fitted effect of over 50% in size
HCMV inh: inhibitors of human cytomegalovirus | actives 4.5% (n = 410,000) | HFF cells, HCMV-luciferase reporter, 72 h; stronger effect = lower value | AID 1259415 | activity change, negative = inhibition, % at 57.5 µM; in the data active = activity change below about -60%; inconclusive = no clear call, values can overlap the other calls; inactive = above about -39%
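HFF cells seeded 16 h at 37C, treated with compounds, infected with luciferase-reporter HCMV at MOI 1 PFU/cell; luciferase read at 72 h post infection, normalized to buffer-only and Salinomycin controls.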
Marburg entry inh: blocks Marburg virus binding to or entry into cells; Marburg virus pseudotyped entry inhibition, cell reporter; Potency, µM (top dose mostly 37.8 µM), hits mostly inhibitors; actives 1.8% (n = 300,000); AID 540276; calls by dose curve; tested in HEK293 cells
HCV inhibitor: blocks hepatitis C virus. Huh7.5.1 HCVcc-Cre infection, luciferase reporter, 44 h. Potency, µM (doses to about 41.8 µM), usual class: inhibitors. actives 3.4% (n = 340,000). AID 651820; active = well fitted inhibition curve with a large enough effect; inconclusive = small, poorly fitted or top-dose-only effect, or another doubt; inactive = no such curve, though single readings can be large or run the other way
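1,000 cells/well; 4 h culture; + compound; + HCVcc-Cre (~0.5 moi); 44 h; luciferase substrate, RT 15 min; read 15 sec.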
Each line names hits and unclear results; the compound was inactive in the other large screens.

CC(=O)Nc1ccc(/C=N/NC(=O)c2cc3ccccc3nc2C)cc1	Lassa entry inh inconclusive, HCMV inh -72
CCCOc1cccc(-c2nn(-c3ccccc3)cc2/C=C(\C#N)C(=O)NCCCn2ccnc2)c1	Marburg entry inh inconclusive, HCV inhibitor inconclusive
COc1ccc(CCNC(=O)C(=O)NCC(c2ccc3c(c2)OCO3)N2CCOCC2)cc1 (stereo not given)	FMDV antiviral inconclusive (no result: Marburg entry inh, HCV inhibitor)
Cc1cc(C(=O)CCl)c(C)n1-c1cccc(S(=O)(=O)N2CCOCC2)c1	FMDV antiviral 25µM, Marburg entry inh inconclusive, HCV inhibitor inconclusive
O=C(CCl)Nc1cc(SCC(O)CO)cc([N+](=O)[O-])c1 (stereo not given)	FMDV antiviral 14µM, Lassa entry inh inconclusive, HCMV inh -99, Marburg entry inh inconclusive, HCV inhibitor 1.6µM
COc1ccc(N(C(=O)COc2c(C)cccc2C)S(=O)(=O)c2ccc(Cl)cc2)cc1	Lassa entry inh inconclusive (no result: Marburg entry inh, HCV inhibitor)
Cc1ccc(C)c(NC(=O)N2CCN3CCCCC3C2)c1 (stereo not given)	HCMV inh inconclusive (no result: Marburg entry inh, HCV inhibitor)
CCOC(=O)c1ccccc1NC(=O)Cn1c(=O)n(-c2ccc(CC)cc2)c(=O)c2c(C)c(C(=O)N(C)C)sc21	HCMV inh inconclusive (no result: Marburg entry inh, HCV inhibitor)
C=CCn1c(SCC(=O)Nc2sccc2C(N)=O)nc2ccccc2c1=O	FMDV antiviral inconclusive, Lassa entry inh inconclusive, Marburg entry inh inconclusive, HCV inhibitor 11.2µM
O=C(Cn1nc(C(F)(F)F)cc1C1CC1)NCc1ccccc1F	HCMV inh -68.6
CCCCC(=O)N[C@H]1CC[C@@]23CCCN2C(=O)CCC[C@H]3[C@H]1Cc1ccccc1	none (no result: FMDV antiviral, Lassa entry inh, Marburg entry inh, HCV inhibitor)
CC(C)C(=O)N1N=C(c2ccc(NS(C)(=O)=O)cc2)CC1c1cccs1 (stereo not given)	Lassa entry inh inconclusive, Marburg entry inh inconclusive, HCV inhibitor inconclusive
N#CC(c1ccc(Cl)nn1)c1ccc(Cl)cc1Cl (stereo not given)	Lassa entry inh inconclusive, Marburg entry inh inconclusive, HCV inhibitor 11µM
CCOC(=O)c1sc(NC(=O)CSC(=S)N2CCN(C)CC2)nc1C	Marburg entry inh inconclusive, HCV inhibitor 13µM
CCSc1nsc(NC(=O)Nc2cccc(OC)c2)n1	Lassa entry inh inconclusive, HCMV inh inconclusive, Marburg entry inh 11.2µM
COc1cccc(C2c3cc4c(cc3OC(NNC(N)=O)C2C)OCO4)c1O (stereo not given)	Lassa entry inh inconclusive, HCMV inh -73, Marburg entry inh inconclusive
Cc1ccc(CNC(=O)C(=O)NCC(c2ccc3c(c2)OCO3)N2CCOCC2)cc1 (stereo not given)	none (no result: Marburg entry inh, HCV inhibitor)
CC[C@]12c3[nH]c4ccc(Cl)cc4c3CCN1C(=O)[C@@H](CC(=O)NC(C)(C)C)C[C@@H]2C(=O)N1CCN(C(=O)c2ccco2)CC1	none (no result: Lassa entry inh, Marburg entry inh)
C=CCn1c(O)c(N=NC(=O)c2ccccc2NS(=O)(=O)c2cccs2)c2ccccc21	HCMV inh -95, Marburg entry inh inconclusive
Cc1ccc(/C=N/Nc2cn[nH]c(=O)n2)o1	HCMV inh inconclusive
CC1N(C)c2cc(NC(=O)c3ccco3)c(P(=O)(Nc3ccc([N+](=O)[O-])cc3)N3CCOCC3)cc2C1(C)C (stereo not given)	Lassa entry inh inconclusive, HCMV inh inconclusive, Marburg entry inh inconclusive, HCV inhibitor 8.9µM
CN(Cc1ccccc1)C1=CC(=[N+]2CCCC2)CC(C)(C)C1	FMDV antiviral inconclusive, Lassa entry inh inconclusive, HCMV inh -99, Marburg entry inh inconclusive, HCV inhibitor inconclusive
C=C(C(C)=O)C(O)/C=C/c1ccco1 (stereo not given)	none (no result: FMDV antiviral, Lassa entry inh, HCMV inh, HCV inhibitor)
C/C=C/c1ccc(OCC(O)CN2CCCCC2CC)c(OC)c1 (stereo not given)	HCV inhibitor 2.5µM
CC1(C)C(c2ccccc2)=NC(c2ccc(Br)cc2)N1O (stereo not given)	FMDV antiviral 3.98µM, Marburg entry inh inconclusive
COc1ccc(-c2csc(NC(=O)c3c(OC)cccc3OC)n2)cc1	HCV inhibitor inconclusive
CCOc1ccc(NCc2cccn2-c2nnc(N3CCC(C(=O)NCCc4ccc(OCC)c(OCC)c4)CC3)s2)cc1	FMDV antiviral inconclusive, HCMV inh -80.1, Marburg entry inh inconclusive (no result: Lassa entry inh, HCV inhibitor)
CCN(CC)CCN(Cc1cc2ccc(C)c(C)c2[nH]c1=O)C(=S)NCc1ccco1	Lassa entry inh 5.62µM, HCMV inh -77.2, Marburg entry inh inconclusive, HCV inhibitor inconclusive
CCCCNC(=O)NS(=O)(=O)c1ccc(NC(=O)C(NC(N)=O)C(C)CC)cc1 (stereo not given)	none
CCCn1c(CCC(=O)Nc2ccccc2Cc2ccccc2)nc2cc(S(=O)(=O)N3CCOCC3)ccc21	Lassa entry inh inconclusive, Marburg entry inh 13µM, HCV inhibitor inconclusive
Cc1ccc2c(c1)nnn2C1CCN(S(=O)(=O)c2cccc(S(=O)(=O)N(C)C)c2)CC1	FMDV antiviral 18µM, Lassa entry inh inconclusive, Marburg entry inh inconclusive, HCV inhibitor 10µM
CCC(C)Cn1c(/C=C/c2ccccc2)nc2ccccc21 (stereo not given)	Marburg entry inh inconclusive (no result: HCV inhibitor)
N=c1c2c(n(Cc3ccccc3)c3c1CCC3)CCC2	FMDV antiviral inconclusive, Lassa entry inh 1.58µM, HCMV inh -96.5, Marburg entry inh inconclusive, HCV inhibitor inconclusive
CC(=O)NC1CCCN(O)C(=O)/C=C(\C)CCOC(=O)C(NC(C)=O)CCCN(O)C(=O)/C=C(\C)CCOC(=O)C(NC(C)=O)CCCN(O)C(=O)/C=C(\C)CCOC1=O (stereo not given)	FMDV antiviral 20µM (no result: Lassa entry inh, HCMV inh, Marburg entry inh)
CCc1cccc(NS(=O)(=O)c2ccc3c(c2)NC(=O)C(C)S3)c1 (stereo not given)	HCV inhibitor inconclusive (no result: Lassa entry inh, Marburg entry inh)
Cc1c(C(=O)N(C)C2CCOC2)sc2ncnc(NCc3ccc4c(c3)OCO4)c12 (stereo not given)	none (no result: Lassa entry inh, HCMV inh, Marburg entry inh, HCV inhibitor)
CN1C(=O)Cc2cc(S(=O)(=O)CCC(=O)N3CCN(c4ccc(Cl)cc4)CC3)ccc21	Lassa entry inh inconclusive (no result: Marburg entry inh, HCV inhibitor)
Cc1cc(O)c(C(c2cccc(F)c2)N2CCN(c3ccccc3)CC2)c(=O)n1Cc1ccco1 (stereo not given)	none (no result: Marburg entry inh, HCV inhibitor)
COc1ccc(O[C@H]2C=C[C@@H](c3ccccc3)O[C@H]2CON=C2c3cc(OC)ccc3O[C@H](c3cccc(OC)c3)[C@H]2O)cc1	Marburg entry inh inconclusive (no result: FMDV antiviral, HCMV inh, HCV inhibitor)
COC(=O)Nc1ccc(S(=O)(=O)N2CCCc3ccccc32)cc1	HCMV inh -61.6, Marburg entry inh inconclusive, HCV inhibitor 3.16µM
Nc1ccc2nc(-c3ccccc3)[nH]c2c1	HCV inhibitor inconclusive
Cc1ccc(NCc2cccn2-c2nnc(N3CCC(C(=O)NCc4ccc(F)cc4)CC3)s2)cc1	HCMV inh -78.5, Marburg entry inh inconclusive (no result: Lassa entry inh, HCV inhibitor)
Cc1cccc(NC(=O)C(NS(=O)(=O)c2ccc3c(c2)oc(=O)n3C)C(C)C)c1 (stereo not given)	none (no result: HCV inhibitor)
C/C=C/c1ccc(OCC(O)CN(C)Cc2ccc(SC)cc2)c(OC)c1 (stereo not given)	HCMV inh -102 (no result: Lassa entry inh, Marburg entry inh)
C[C@H](N)C(=O)OC(C)(C)Cc1ccc(Cl)cc1	none (no result: FMDV antiviral, Lassa entry inh, HCMV inh, HCV inhibitor)
C=CC(=O)N=c1sc2ccccc2n1-c1ccccc1	FMDV antiviral inconclusive, Lassa entry inh inconclusive, Marburg entry inh inconclusive, HCV inhibitor 11.2µM
Cc1ccc(-c2nnc(-c3ccc(NC(=O)Cc4cccs4)cc3)o2)cc1	Lassa entry inh inconclusive, HCMV inh -85, Marburg entry inh inconclusive, HCV inhibitor inconclusive
COc1cc(Cl)c(C)cc1NC(=O)CCn1cnc2onc(-c3ccc(F)cc3)c2c1=O	none (no result: Marburg entry inh, HCV inhibitor)
COc1ccc2nc(NN=C(C)c3ccccn3)cc(C)c2c1	Lassa entry inh inconclusive, HCMV inh -98.7, Marburg entry inh inconclusive, HCV inhibitor inconclusive
CCOC(=O)c1ccc(NC(=O)c2ccc(CN3CCOCC3)cc2)cc1	FMDV antiviral 25µM, Lassa entry inh inconclusive, HCMV inh inconclusive, Marburg entry inh inconclusive, HCV inhibitor inconclusive
N=c1c2c(n(Cc3ccc(Cl)cc3Cl)c3c1CCC3)CCCC2	Lassa entry inh 3.98µM, Marburg entry inh inconclusive, HCV inhibitor 10µM (no result: HCMV inh)
Cc1ccc(N(CC(=O)Nc2cc(C)cc(C)c2)S(=O)(=O)c2c(C)noc2C)cc1	FMDV antiviral inconclusive, HCMV inh -85.4, HCV inhibitor inconclusive (no result: Lassa entry inh, Marburg entry inh)
CN(C)S(=O)(=O)c1ccc2c(c1)N(CC(=O)Nc1ccc(OC(F)(F)F)cc1)C(=O)CS2	none (no result: Marburg entry inh, HCV inhibitor)
O=[N+]([O-])c1ccc(-c2nc(=S)c3c(o2)CCCC3)cc1	HCMV inh -101.5, Marburg entry inh inconclusive
